The whole screen tested about 5,500 compounds, of which about 2,000 (36%) were called active. Inconclusive results (about 18%) are left out. No stated cut-off is given here; in the data, active means normalized growth mostly below about 0.91 (no sharp cut-off); inconclusive means no clear call, values can overlap the other calls; inactive means mostly above about 0.92. The list shows a part of the results.
Experiment: chemical genetic growth profiling, strain panel (AID 1159580);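 further: tested at 20 µM; growth read once vehicle control cultures reached saturation at 30 °C; 1 = growth at the plate median or of vehicle wells; lower values mean less growth of the strain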
Conditions: S. cerevisiae deletion strains, growth OD
[1] = locus YGR229C, strain SMI1, active compounds read low
[2] = locus YJR075W, strain HOC1, active compounds read low
[3] = locus YMR263W, strain SAP30, active compounds read low
[4] = locus YMR307W, strain GAS1, active compounds read low
[5] = locus YNL153C, strain GIM3, active compounds read low
[6] = locus YNL322C, strain KRE1, active compounds read low

Measured: normalized growth

CC(C)c1ccc2c(c1)c(SC(C)(C)C)c(CC(C)(C)C(=O)O)n2Cc1ccc(Cl)cc1
inactive: locus YAL040C, strain CLN3, active compounds read low 1.02 | locus YCL061C, strain MRC1 (second series), active compounds read low 1 | locus YDR363W, strain ESC2, active compounds read low 1 | locus YER002W, strain NOP16, active compounds read low 1.03 | [1] 1.03 | [2] 1.02 | [3] 1.01 | [4] 1 | locus YNL128W, strain TEP1, active compounds read low 0.967 | [5] 0.972 | locus YNL175C, strain NOP13, active compounds read low 1.01 | locus YNL197C, strain WHI3, active compounds read low 1.01 | locus YNL224C, strain SQS1, active compounds read low 1.01 | [6] 1.01 | locus YOR083W, strain WHI5 (second series), active compounds read low 0.992

NC(=O)N[C@@H]1O[C@H](CO)[C@@H](O)[C@H](O)[C@H]1O
inactive: locus YAL013W, strain DEP1, active compounds read low 1.03 | locus YBR229C, strain ROT2, active compounds read low 1.01 | locus YCL061C, strain MRC1, active compounds read low 0.987 | locus YDL101C, strain DUN1, active compounds read low 0.994 | locus YDR150W, strain NUM1, active compounds read low 0.992 | locus YEL061C, strain CIN8, active compounds read low 1.02 | locus YGR078C, strain PAC10, active compounds read low 0.993 | [1] 1 | locus YHR030C, strain SLT2, active compounds read low 1 | locus YHR087W, strain rtc3, active compounds read low 1.01 | locus YJL187C, strain SWE1, active compounds read low 1.01 | locus YJR043C, strain POL32, active compounds read low 0.975 | [2] 1 | locus YKL190W, strain CNB1, active compounds read low 1.01 | locus YLR039C, strain RIC1, active compounds read low 1.02 | locus YLR058C, strain SHM2 (second series), active compounds read low 1.01 | locus YLR085C, strain ARP6, active compounds read low 1.07 | locus YLR262C, strain YPT6, active compounds read low 0.981 | locus YML094W, strain GIM5, active compounds read low 1.02 | locus YMR219W, strain ESC1, active compounds read low 1.01 | [3] 0.999 | [4] 1.02 | [5] 0.989 | locus YNL298W, strain CLA4 (second series), active compounds read low 1.05 | [6] 1 | locus YNR030W, strain Alg12, active compounds read low 1.02 | locus YPL055C, strain LGE1, active compounds read low 1.04 | locus YPL241C, strain CIN2, active compounds read low 1.04 | locus YPR135W, strain CTF4, active compounds read low 0.98

From PubChem BioAssay AID1159580 (chemical genetic matrix, 2015)
